Assay outcomes as filed in PubChem.
HT1080 IDH1KD tx: HT-1080 IDH1 knockdown cell toxicity (counter line) | AID 686971 | actives 2% (n = 360,000) | Potency, µM (series often up to 46.1 µM), for the others: at the top dose activity, negative = toxicity, hits mostly cytotoxic | HT-1080 IDH1 knockdown viability, ATP luminescence, 48 h;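 further: 0% = DMSO wells and -100% = cell-free medium wells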
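Knockdown cells (IDH1KD HT-1080) received compounds 2 h after plating at 750 cells/well and were kept 48 h at 37 °C in 5% FBS RPMI. A CellTiter-Glo luminescence read gave % activity for curve fitting.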
MCF10A rerep: inducers of DNA re-replication in MCF 10A breast cells; MCF 10A DNA re-replication, Hoechst nuclear intensity, 48 h; actives 2.9% (n = 350,000); AID 624296; Potency, µM (top dose mostly 46.1 µM), without a hit: at the highest dose activity, positive = re-replication, usual class: activators; further: % of control where 0% means no effect; nearly all actives have a fitted effect of over 50% in size
KB-3-1 tox: kills parental KB-3-1 adenocarcinoma cells. AID 1347075. Potency, µM (top dose mostly 46.1 µM), usual class: cytotoxic. actives 1.4% (n = 400,000). KB-3-1 viability, CellTiter-Glo ATP luminescence, 72 h; further: on the % scale 0 is the no-effect control and ±100 the full control effect; nearly all actives have a fitted effect of over 60% in size
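Here the drug-naive KB-3-1 line serves as comparator for MDR sub-line selectivity; cells received compound titrations, 72 h at 37 °C, then CellTiter-Glo readout.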
KB-V1 cytotox: kills drug-selected multidrug resistant KB-V1 cells. AID 1347076. Potency, µM (titrated, usually from 46.1 µM), usual class: cytotoxic. KB-V1 MDR cells viability, CellTiter-Glo, 72 h. actives 3.4% (n = 400,000); further: on the % scale 0 is the no-effect control and ±100 the full control effect; nearly all actives have a fitted effect of over 60% in size
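Cells of the MDR subline KB-V1 are plated, dosed with compound at multiple concentrations, and incubated 72 h at 37 degrees C; CellTiter-Glo is then added and luminescence read after 10 min.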
HT1080NT lethal: kills 2HG-producing HT-1080-NT fibrosarcoma cells; HT-1080-NT fibrosarcoma viability, CellTiter-Glo ATP luminescence, 48 h; Potency, µM (series often up to 46.1 µM), inactives show at the highest dose activity, negative = less viability, usual class: cytotoxic; actives 1.6% (n = 360,000);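 further: NT is the 2HG producing partner of a matched IDH1 knockdown line; 0% = DMSO-treated cells and -100% = media-only wells without cells; nearly all actives have a fitted effect of over 55% in size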
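Viability by CellTiter-Glo luminescence after 48 h compound exposure at 37C of HT-1080-NT cells (750/well, RPMI, 5% FBS). % activity scaled between DMSO wells and medium-only wells, then curve-fitted and categorized by curve class.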
SW480 rerep: induces DNA re-replication in SW480 colon adenocarcinoma cells | actives 1.8% (n = 340,000) | SW480 DNA re-replication, Hoechst DNA content imaging, 48 h | Potency, µM (series often up to 46.1 µM), inactives show at the top dose re-replication activation, most hits filed as activators; further: % of control where 0% means no effect; nearly all actives have a fitted effect of over 55% in size
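SW480 cells exposed to compounds for 48 hr at 37 C, 5% CO2, then Hoechst-stained 40 min. Nuclear DNA content imaged by fluorescence scanning (405 nm excitation, 500-530 nm emission); re-replication scored as increased high-intensity nuclei.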
Active calls of the source: *; i = inactive; ? = inconclusive; / = no result shown; [ ] = dose if it differs, or a comment. A selection: hits, their analogues and other compounds. The true share with any hit is near 7.9%. The call rests on the fitted dose curve; in most records, active means well fitted curve in the direction sought with a large enough effect; inconclusive means small, poorly fitted or top-dose-only effect, or another doubt; inactive means no such curve, though single readings can be large; an effect the other way counts as inactive or inconclusive. Potency means the concentration at half of the fitted maximal effect.

SMILES	HT1080 IDH1KD tx	MCF10A rerep	KB-3-1 tox	KB-V1 cytotox	HT1080NT lethal	SW480 rerep
COC(=O)c1[nH]c2ccc(C)cc2c1NC(=O)C(C)N1CCN(C2CCCCC2)CC1 (configuration not stated)	-5%	-3%	i	i	?	-4%
CCn1c(O)c(N=NC(=O)c2cccs2)c2ccccc21	10%	13%	?	9.2µM*	14%	-1%
COc1ccc(/C=N/NC(=O)c2ccc(COCC(F)(F)C(F)F)cc2)cc1	-8%	-28%	i	?	4%	-19%
COC(=O)c1sccc1NC(=O)COc1ccc(C)cc1	0%	-4%	i	i	10%	-3%
Cc1nc2c(OCc3ccc(C#N)cc3)cccn2c1N(C)Cc1cccs1	-23%	/	?	15µM*	-27%	/
CCCCCCCCCC[n+]1ccc(/C=C/c2c(C)[nH]c3ccccc23)cc1	/	/	1.3µM*	?	/	/
O=C(Nc1cccc(NC(=O)c2ccc(-c3cccc(Br)c3)o2)c1)c1ccco1	?	21%	i	23µM*	-44%	?
CC(NC(=O)CN(C)S(=O)(=O)c1cccc2nsnc12)c1ccccc1 (configuration not stated)	16%	6%	i	i	14%	3%
COc1ccc(C(=O)Nc2ccc(NC(=O)c3ccco3)cc2)cc1	?	-14%	i	i	?	9.2µM*
Cc1cc(OC(C)C(=O)NCC2CCCO2)cc(C)c1Cl (configuration not stated)	-1%	2%	i	i	10%	-12%
CNc1ccc(-c2cccc([N+](=O)[O-])c2)cn1	1%	/	i	i	0%	/
CCN1/C(=C2\SC(=S)N(Cc3ccccc3)C2=O)Sc2ccccc21	12%	-2%	i	i	11%	-42%
O=C(C[C@H]1C[C@H](C(=O)N2CCOCC2)[C@@]2(CCC3CCCC3)c3[nH]c4cc(-c5ccco5)ccc4c3CCN2C1=O)NCCc1ccccn1	?	?	?	?	21µM*	?
CC1=C(c2ccc(C)c(C)c2)S(=O)(=O)N=C1N1CCC(C(=O)NC(C)c2ccccc2)CC1 (configuration not stated)	/	/	?	i	/	/
CCCN1C(=O)c2ccccc2NC1c1ccc(Cl)c(Cl)c1 (configuration not stated)	-2%	16%	?	i	0%	0%
COc1cc(CNCCc2ccc(S(N)(=O)=O)cc2)ccc1OCC(=O)NC1CCCCC1	5%	?	?	?	7%	-1%
O=C(Nc1ccc(F)cc1)c1oc2ccccc2c1NC(=O)C1CCCCC1	/	/	i	i	/	/
COc1ccc(-c2cc(C(F)F)n3ncc(C(=O)N4CCN(C)CC4)c3n2)cc1	0%	17%	i	i	-2%	16%
COC(=O)c1sccc1NC(=O)CN(C)NS(=O)(=O)c1ccc(F)cc1	-27%	?	i	?	?	13µM*
Cc1ccc(N(C)S(=O)(=O)c2cc(-c3cnc(C4CC4)o3)ccc2C)cc1	-4%	23µM*	?	i	3%	28%
COc1cccc(CCC(=O)N2CCC(n3nccc3NC(=O)CC(C)C)CC2)c1	13%	-2%	i	i	7%	-5%
Cc1nc(N2CCOCC2)c2oc3ccccc3c2n1	-12%	?	i	15µM*	-10%	6%
O=C(Cc1cccs1)N1CCN(c2nc(-c3ccc(Cl)cc3)cs2)CC1	?	26%	i	8.2µM*	-17%	11%
COc1ccc(/C=C2\SC(=O)N(CC(=O)Nc3ccc(F)cc3)C2=O)cc1O	-23%	26µM*	i	i	-1%	-13%
Cc1occc1C(=O)N/N=C/c1ccc(-c2ccccc2)cc1	6.5µM*	14%	21µM*	13µM*	9.2µM*	18%
SMILES	HT1080 IDH1KD tx	MCF10A rerep	KB-3-1 tox	KB-V1 cytotox	HT1080NT lethal	SW480 rerep
COc1cc(NC(=O)CSc2nnc3ccccn23)cc(OC)c1OC	0%	/	i	i	10%	/
O=C(CSc1nc(N2CCOCC2)nc(N2CCOCC2)n1)Nc1cccc(C(F)(F)F)c1	-8%	5%	i	i	-18%	-3%
CC1CCN(c2nnc(-n3cccc3CNc3cccc(F)c3)s2)CC1	/	/	i	i	/	/
COc1cc(OC)cc(C(=O)Nc2ccc(NC(=O)c3ccco3)c(C)c2)c1	23µM*	7%	i	?	?	6%
COC(=O)CNC(c1ccccc1)c1cc(Br)ccc1NS(=O)(=O)c1ccc(C)cc1 (configuration not stated)	-21%	9%	i	5.8µM*	-21%	4%
COc1cccc(-c2ccc3nnc(SCC(=O)Nc4ccc(NC(C)=O)cc4)n3n2)c1	-8%	?	i	i	-3%	5%
Cc1cccc(/C=C/c2onc(C)c2[N+](=O)[O-])n1	6.5µM*	7.3µM*	10µM*	?	?	?
O=C1CC(SC(=Nc2ccccc2)Nc2ccccc2)C(=O)N1c1cccc(Cl)c1 (configuration not stated)	23µM*	18%	?	i	?	-4%
Cc1ccc2nc(-c3ccc(F)cc3)c(Cc3cccc(Cl)c3)n2c1	?	/	i	?	?	/
CCC(=O)Nc1cccc(C(=O)/C=C/c2cc(Br)ccc2OC)c1	8.2µM*	2.9µM*	i	18µM*	8.2µM*	3.7µM*
CC1CC(C)CN(C(=S)SCc2nc(N)nc(Nc3ccccc3)n2)C1 (configuration not stated)	33µM*	?	?	?	?	-33%
Cc1cc(N2CCN(C)CC2)nc2ccc(NC(=O)CCC(=O)N3CCN(c4ccc([N+](=O)[O-])cc4)CC3)cc12	16µM*	18µM*	i	i	21µM*	?
COCCNc1nc2c(c(=O)n(C)c(=O)n2C)n1CCCc1ccccc1	-1%	/	i	16µM*	1%	/
Cc1cc(-c2nn(-c3ccccc3F)cc2CN2CCC(O)CC2)c(C)s1	-4%	1%	i	i	0%	-2%
Cc1ccc2nc(NCCNC(=O)c3ccccc3)c(C#N)cc2c1	8%	?	i	i	6%	?
O=C(COC(=O)c1cc([N+](=O)[O-])ccc1NCCO)NCc1cccs1	15%	0.65µM*	i	i	1%	-40%
NC(N)=N/N=C/c1ccc(OCc2ccccc2)c(OCc2ccccc2)c1	18µM*	12µM*	?	i	23µM*	21%
CN1CCN(c2ccc(Cl)cc2NC(=O)c2cc(=O)[nH]c3ccccc23)CC1	0%	0%	i	i	-27%	11%
